NPC1 prom act – activators of NPC1 promoter | Huh7 NPC1 promoter luciferase reporter, 24 h | Potency, µM (titrated, usually from 9.22 µM), for inactives: at the top dose activation, usual class: activators | 320,000 tested, 2.4% active; also: % of control where 0% means no effect; nearly all actives have a fitted effect of over 60% in size
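Stably transfected Huh7 (NPC1 promoter→luciferase), 1500 cells/well in Opti-MEM + 10% FBS, 2 h settle, then compound 24 h at 37 °C. Luminescence after 10 min with Amplite reagent.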
KinaseGlo FLuc – counter-screen: inhibitors of Kinase-Glo firefly luciferase; 200,000 tested, 0.28% active; Q27757; Potency, µM (top dose mostly 38.3 µM), inactives show at the top dose activity change, negative = inhibition, actives largely listed as inhibitors; Kinase-Glo luciferase, ATP luminescence, 8 min; also: % is scaled to controls: 0 for no effect and ±100 for the full control effect; nearly all actives have a fitted effect of over 60% in size
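Compounds were added to a substrate mix at pH 7.2 (50 mM imidazole, 10 uM ATP, within the enzyme's linear range), followed by Kinase-Glo detection reagent; luminescence was measured after 8 minutes at ambient temperature.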
SMN2 splice up – SMN2 splice variant enhancement; HEK293 SMN2-luciferase splicing reporter, luminescence, 30-36 h; Potency, µM (series often up to 46.1 µM), for the others: at the top dose activity change, positive = activation, actives largely listed as activators; 210,000 tested, 2.8% active; AID 1458; also: % of control where 0% means no effect; nearly all actives have a fitted effect of over 55% in size
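HEK293 cells carry an SMN2 minigene-luciferase reporter in which exon 7 inclusion puts luciferase in frame. Cells were seeded at 2000 cells/well, attached for 10-12 hours, then exposed to compounds for 30-36 hours at 37C before ONE-Glo luminescence.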
FLuc modulator – inhibits or activates purified firefly luciferase, miR-21 counter-screen; purified FLuc, Km substrates, luminescence inhibition; Potency, µM (series often up to 57.5 µM), for the others: at the top dose activity change, negative = inhibition, usual class: inhibitors; 360,000 tested, 6.9% active; AID 588342;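 also: plate controls were vehicle for no effect and reference inhibitor for full effect; nearly all actives have a fitted effect of over 55% in size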
Target sequence (P08659 whole entry, looked up): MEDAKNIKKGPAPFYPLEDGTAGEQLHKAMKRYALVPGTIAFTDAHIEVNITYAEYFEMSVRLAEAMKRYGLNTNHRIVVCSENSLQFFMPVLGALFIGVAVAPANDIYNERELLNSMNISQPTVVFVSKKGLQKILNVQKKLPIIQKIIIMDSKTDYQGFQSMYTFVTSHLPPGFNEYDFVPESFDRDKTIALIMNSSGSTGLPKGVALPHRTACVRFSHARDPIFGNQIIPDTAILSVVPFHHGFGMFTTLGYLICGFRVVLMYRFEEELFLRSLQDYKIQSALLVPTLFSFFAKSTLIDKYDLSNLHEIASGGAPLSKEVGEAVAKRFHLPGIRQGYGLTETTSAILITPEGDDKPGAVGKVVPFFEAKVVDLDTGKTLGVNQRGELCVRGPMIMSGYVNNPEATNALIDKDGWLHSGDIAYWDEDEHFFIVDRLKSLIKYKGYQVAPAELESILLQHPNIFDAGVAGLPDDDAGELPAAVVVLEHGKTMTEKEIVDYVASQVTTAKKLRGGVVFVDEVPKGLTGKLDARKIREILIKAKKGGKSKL
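Purified P. pyralis luciferase, 10 nM final, with Km-level 10 uM D-luciferin and 10 uM ATP in 50 mM Tris acetate pH 7.5, 10 mM Mg acetate, 0.01% Tween-20, 0.05% BSA; 6-point qHTS titration about 60 µM downward; luminescence read.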
ELG1 genotoxic – inducers of genotoxicity in HEK293T ELG1-luciferase cells; HEK293T ELG1-luciferase reporter, luminescence, 16 h; Potency, µM (doses to about 46 µM), for inactives: top-dose activity change, positive = activation, actives largely listed as activators; 330,000 tested, 1.3% active; AID 504466; also: % of control where 0% means no effect; nearly all actives have a fitted effect of over 60% in size
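Genotoxicity was scored as increased ELG1-luciferase reporter signal, measured by ONE-Glo luminescence (30 min, room temperature). Compound or vehicle exposure of the HEK293T reporter cells lasted 16 hr at 37°C.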
Rab9 promoter act – activators of Rab9 promoter; Potency, µM (titrated, usually from 9.22 µM), for inactives: at the highest dose activation, negative = inhibition, usual class: activators; Huh7 Rab9 promoter-luciferase reporter, luminescence, 24 h; 320,000 tested, 2.8% active; also: % of control where 0% means no effect; nearly all actives have a fitted effect of over 60% in size
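Using Huh7 cells stably transfected with Rab9 promoter–luciferase, compounds were incubated 24 h at 37 °C, 5% CO2; luciferase luminescence was read 10 min after reagent addition.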
* = called active by the depositor; ? = inconclusive; / = no result shown; [ ] = dose if it differs, or a comment. An excerpt weighted towards active compounds, which were near 7.4% of everything screened. Calls follow the shape of the dose curve; as a rule, active = well fitted curve in the direction sought with a large enough effect; inconclusive = small, poorly fitted or top-dose-only effect, or another doubt; inactive = no such curve, though single readings can be large; an effect the other way counts as inactive or inconclusive. Potency is read from the fitted curve at half-maximal effect.

SMILES | NPC1 prom act | KinaseGlo FLuc | SMN2 splice up | FLuc modulator | ELG1 genotoxic | Rab9 promoter act
NS(=O)(=O)c1ccc(N/N=C/c2cn(-c3ccccc3)nc2-c2ccccc2)c([N+](=O)[O-])c1 | -29% | -6% | -83% | -2% | 16% | -48%
COc1ccc(C(=O)/C=C/c2ccc(O)cc2)cc1 | -3% | / | / | 8.5µM* | 7% | 3%
Cc1ccc2nc(-c3ccc(NC(=O)CN(c4ccccc4C)S(C)(=O)=O)cc3)sc2c1 | ? | 4% | 11µM* | 2.4µM* | ? | 3.2µM*
CCCc1sc(N/N=C/c2ccccn2)nc1-c1ccc(F)cc1 | -36% | -3% | -74% | -16% | ? | -32%
Clc1ccc(/C=N/N2CCCCC2)cc1 | 12% | / | / | 11µM* | 12% | 22%
COc1ccc([C@]23Cc4ccccc4C(O2)c2c(cc(C)n(Cc4ccccc4)c2=O)O3)cc1 | 4%[1.84 µM] | / | / | 3%[11.5 µM] | / | -5%[1.84 µM]
O=C(Cc1cccs1)Nc1cccc(-c2nc3ccccc3o2)c1 | -1% | 0% | -6% | -6% | 1% | -3%
CCOc1ccccc1N1CCN(C(=O)c2ccc(OCC(=O)N3CCOCC3)c(OC)c2)CC1 | 2% | / | / | 2% | 3% | -1%
COc1ccccc1N(CC(=O)Nc1ccc2c(c1)OCO2)S(=O)(=O)c1ccc(C)cc1 | / | / | 12% | -19% | / | /
Cc1nc(SCC(=O)Nc2nnc(C(C)C)s2)n[nH]1 | 2% | / | / | 0% | 4% | 0%
CC(C)(C)c1ccc(-c2conc2N)cc1 | ? | -6% | 18µM* | 2.7µM* | 12% | 2.5µM*
Cc1cc(-c2nnco2)c(C)n1-c1ccc(F)cc1 | 26% | 0% | 0% | 17µM* | 5% | 30%
COc1ccccc1-c1ccc(SCC(=O)N2CCOCC2)nn1 | -6% | -2% | 1% | 2% | 4% | 3%
O=C(Nc1ccc(Cl)cc1)Nc1ccc2c(c1)OCO2 | 1.1µM* | / | / | 2.1µM* | 4.1µM* | 1.8µM*
Cc1ccc(NC(=O)c2cccc(N3CCCS3(=O)=O)c2)cc1C | / | / | / | 19µM* | / | /
COc1ccc(/C=C2\CCOC2=O)cc1 | 10% | -3% | -15% | -18% | 1% | 13%
Cc1ccc(Cn2nc(C)c(NC(=O)C3(C)CC3(Br)Br)c2C)cc1 (stereo not drawn) | 2% | 1% | -22% | -3% | -1% | -8%
Cc1ccc2oc3c(c(=O)c2c1)C(c1ccc(O)cc1)N(c1nc(C)c(C)s1)C3=O (stereo not drawn) | / | / | 4% | -2% | / | /
COc1ccc(Cl)cc1NC(=O)c1ncn(-c2ccccc2)n1 | / | / | -1% | -2% | / | /
Cc1cccc(CCNC(=O)c2ccc3c(c2)N(Cc2ccccc2F)C(=O)c2ccccc2S3)c1 | / | / | / | -6% | / | /
COCCCNC(=O)Cn1cnc2sc(C)c(S(=O)(=O)N3CCC(C)CC3)c2c1=O | / | / | -6% | -1% | / | /
COc1cc(-c2nc(-c3ccc4c(c3)-c3ccccc3S4(=O)=O)c(-c3ccccc3)[nH]2)cc(OC)c1OC | 0% | 1% | 29% | 4.8µM* | -9% | 5%
O=C(NNC(=O)C1CC2CCC1C2)c1sc2ccccc2c1Cl (stereo not drawn) | ? | 1% | 22µM* | 24µM* | 19% | ?
Cc1ccc2c(=O)c(C(=O)c3ccc(F)cc3)cn(CC(=O)NCc3ccccc3Cl)c2n1 | / | / | / | 4% | / | /
O=C(Nc1cnc2sccn2c1=O)c1ccc(Cl)cc1Cl | 0.45µM* | -16% | 8.9µM* | 2.1µM* | 2.6µM* | 1µM*
SMILES | NPC1 prom act | KinaseGlo FLuc | SMN2 splice up | FLuc modulator | ELG1 genotoxic | Rab9 promoter act
COCC(C)NC(=O)c1noc2c1CCc1cc(OC)ccc1-2 (stereo not drawn) | 3.2µM* | -5% | 10µM* | 13µM* | ? | 2.5µM*
COc1ccc(C(=O)Nc2nnc(C(F)(F)F)s2)cc1 | 1.8µM* | 0% | 5µM* | 5.4µM* | ? | 2.5µM*
COc1ccc(C(=O)Nc2nc(CC(=O)NCCc3ccccc3)cs2)cc1 | 24% | / | / | 4.8µM* | -8% | 30%
CCC(NC(=O)c1ccccc1NC(=O)c1ccc(C)cc1)C(=O)O (stereo not drawn) | 10% | -7% | 2% | 13µM* | ? | 20%
CCCCOc1ccc(-c2cnc3ccccc3n2)cc1 | 0.4µM* | -12% | 1.4µM* | 0.43µM* | ? | 0.45µM*
O=C(Nc1nccs1)C1=COCCO1 | / | / | / | / | 7% | /
CCOc1ccc(CCNC(=O)CCn2c(=O)c3cccn3c3ccc(F)cc32)cc1OCC | / | / | / | -11% | / | /
COc1ccc(OCc2nc3ccccc3n2Cc2ccc(C(C)(C)C)cc2)cc1 | / | / | 11µM* | 9.5µM* | / | /
CC(=O)NC(c1ccco1)c1cc(Cl)c2ccc(N(C)C)nc2c1O (stereo not drawn) | 5% | / | / | -22% | / | 7%
Cc1ccc(NC(=O)CSc2nccn2Cc2ccco2)c(C)c1 | 0.89µM* | / | / | 4.3µM* | 5.2µM* | 0.63µM*
O=C(c1cc(-c2ccccc2O)on1)N1CCOCC1 | ? | / | / | 12µM* | 13µM* | ?
COC(=O)c1sc(S(=O)(=O)NC(C)C(=O)O)c(C(=O)OC)c1C (stereo not drawn) | 7% | 1% | 11% | -6% | -5% | 2%
Fc1cccc(Cl)c1/C=N/n1c(-c2cccnc2)n[nH]c1=S | 0% | 3% | -49% | ? | 2% | 0%
CCc1ccc(NC(=O)CN2CCc3ccccc3C2)cc1 | 6% | -4% | -16% | 24µM* | ? | 12%
O=c1[nH][nH]c2c(N=Cc3ccccc3O)ccc(F)c12 | 0% | / | / | 19µM* | -6% | -8%
CCn1c(SCC(=O)c2ccccc2)nnc1-c1cnccn1 | ? | -2% | ? | 21µM* | 16µM* | ?
COc1ccc(Br)cc1CN(C)C(=O)c1cnc(C)cn1 | -7% | / | / | -1% | 1% | -4%[1.84 µM]
COc1ccccc1NC(=O)Nc1nnc(C(C)C)s1 | ? | 0% | 22µM* | 17µM* | ? | ?
CC1(C)[C@@H](CC(=O)O)CCC[C@@H]1CC(=O)O | / | -1%[7.66 µM] | -12%[9.22 µM] | / | / | /
COc1ccc(Cc2nc3ccc(C(=O)N4CCCC4)cc3o2)cc1 | 3.2µM* | / | / | 13µM* | ? | 2.2µM*
O=c1c2ccccc2nnn1CSc1ccccc1 | 1µM* | -12% | 7.9µM* | 1.9µM* | ? | 0.56µM*
N#Cc1ccccc1Sc1ccccc1C(=O)Nc1ccc2ccccc2c1 | -1% | 6% | -10% | -3% | -2% | -6%
CC(=O)c1cccc(N2C(=NC(=O)C3CCCCC3)SC3CS(=O)(=O)CC32)c1 (stereo not drawn) | -1% | / | / | 1% | 5% | 0%
COc1cccc(-c2nnc(-c3ccc(C(F)(F)F)cc3)o2)c1OC | 26% | 1% | 18µM* | 7.6µM* | ? | ?

Source: PubChem
